Experimental findings from PubChem BioAssay (Tox21) are described below.

A number with no mark means an inactive call. Records with an inconclusive call do not appear. Active and inactive are the calls of the source. Unless noted, the call rests on the fitted dose curve.

The nature of experiment [1]: Nuclear factor erythroid 2-related factor 2/antioxidant responsive element (Nrf2/ARE) small molecule agonists: luciferase reporter gene qHTS assay in human keratinocytes (AID 1919969). Further: nearly all actives have a fitted effect of over 35% in size. Further: potency means the concentration at half of the fitted maximal effect. Background: In a reporter assay the amount or activity of a reporter protein is the signal.
In experiment [2] the target is Gonadotropin-releasing hormone receptor (Homo sapiens) (UniProt P30968). Put plainly: Human gonadotropin-releasing hormone receptor (GnRHR) small molecule agonists, calcium flux assay in GnRHR-HEK293 cells (AID 1920063). Further: nearly all actives have a fitted effect of over 35% in size. The procedure, abridged:
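Agonist activity was measured as intracellular calcium flux in HEK293 cells engineered to stably express human GnRHR. After dye loading for 1 hour at 37 C, compounds in DMSO were added and fluorescence was followed for 3 minutes.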
For orientation: Calcium assays in cells follow changes in intracellular calcium, usually with a dye or a luminescent sensor.

The target of experiment [3] is KiSS-1 receptor (Homo sapiens) (UniProt Q969F8). The experiment can be described thus: Human kisspeptin (KISS1R) small molecule agonists, calcium flux assay in KISS1R-HEK293 cells (AID 1920064; active means well fitted activation curve with a large enough effect in the repeat runs). The procedure, abridged: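 Agonist activity is monitored as intracellular calcium rise in engineered HEK293 cells carrying human KISS1R. Cells are dye-loaded for 1 h at 37 C before compound addition, and fluorescence is recorded for 3 min.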
Sequence of KiSS-1 receptor (Homo sapiens) (Q969F8 whole entry, looked up): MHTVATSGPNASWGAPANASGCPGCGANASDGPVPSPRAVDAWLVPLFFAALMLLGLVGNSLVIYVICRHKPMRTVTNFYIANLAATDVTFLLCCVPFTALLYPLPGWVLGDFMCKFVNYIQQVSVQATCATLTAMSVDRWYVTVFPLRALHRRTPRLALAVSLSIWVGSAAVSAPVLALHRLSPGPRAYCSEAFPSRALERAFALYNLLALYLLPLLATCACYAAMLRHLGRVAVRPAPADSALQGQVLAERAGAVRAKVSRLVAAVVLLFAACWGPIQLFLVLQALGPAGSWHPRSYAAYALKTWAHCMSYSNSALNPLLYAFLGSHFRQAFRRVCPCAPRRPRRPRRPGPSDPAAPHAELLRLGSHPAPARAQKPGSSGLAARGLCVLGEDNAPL

Experiment [4] in a line: G protein-coupled receptor (GPCR) small molecule agonists, calcium flux assay: HEK293 wild type cell line counter screen (AID 1920065). The procedure, abridged:
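Seed cells, incubate 18 h (37 C, 5% CO2); add calcium dye, 1 h at 37 C; pin-transfer compounds, ATP control or DMSO; read fluorescence 480/540 nm each second for 3 min.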

Experiment [5] in a line: p53 small molecule agonists, cell-based qHTS assay with human liver microsomes (AID 1963577). A digest of the protocol: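 p53RE-bla cells, 4,000/well, compound added after 5 h, with human liver microsomes 0.5 mg/mL and NADPH 0.5 mg/mL final; 16 h at 37 C, then LiveBLAzer 2 h RT, fluorescence.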
(In general: Quantitative high-throughput screening tests each substance at several concentrations.)

A short description of experiment [6]: p53 small molecule agonists, cell-based qHTS assay with rat liver microsomes (AID 1963578). A digest of the protocol:
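p53RE-bla cells, 4,000/well, pre-incubated 5 h, then given compounds plus rat liver microsomes (0.5 mg/mL final) and NADPH (0.5 mg/mL final). Incubation 16 h at 37 C; beta-lactamase reporter read by LiveBLAzer fluorescence after 2 h at room temperature.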

Experiment [7] in a line: p53 small molecule agonists, cell-based qHTS assay with human liver microsomes: qHTS cell viability counter screen (AID 1963579). Further: nearly all actives have a fitted effect of over 45% in size. The procedure, abridged:
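p53RE-bla cells, 4,000/well, dosed 5 hours after plating, with human liver microsomes (0.5 mg/mL final) plus NADPH (0.5 mg/mL final), 16 hours at 37 C. Viability read as CellTiter-Glo luminescence after 30 min at room temperature.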

The nature of experiment [8]: p53 small molecule agonists, cell-based qHTS assay with rat liver microsomes: qHTS cell viability counter screen (AID 1963580). Further: nearly all actives have a fitted effect of over 45% in size. The procedure, abridged:
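Cytotoxicity counter screen: intracellular ATP measured by CellTiter-Glo luminescence in the same wells as the beta-lactamase reporter read, on HCT-116 p53RE-bla cells exposed 16 h at 37 C to compounds with rat liver microsomes and NADPH, each 0.5 mg/mL final.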

Experiment [9] can be described thus: p53 small molecule agonists, cell-based qHTS assay: qHTS cell viability counter screen (AID 1963581). Further: nearly all actives have a fitted effect of over 45% in size. A digest of the protocol: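 Viability was counter-screened in parallel with the p53 agonist reporter by measuring intracellular ATP luminescence in the same HCT-116 p53RE-bla wells after 16 h compound treatment at 37 C.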
Experiment [10] in a line: p53 small molecule agonists, cell-based qHTS assay (AID 1963582; active means well fitted activation curve with a large enough effect in the signal ratio in the repeat runs, not every such curve was filed as active; the % refers to the signal ratio). A digest of the protocol: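 Cells carrying a p53-responsive bla reporter are treated with test compounds for 16 h at 37 C; beta-lactamase activity is then detected with LiveBLAzer B/G FRET substrate after 2 h at room temperature.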
The target in experiment [11] is 5-hydroxytryptamine receptor 2A (Homo sapiens) (UniProt P28223). Put plainly: 5-hydroxytryptamine receptor 2A (HTR2A) small molecule antagonists, cell-based qHTS assay (AID 1963586). Further: nearly all actives have a fitted effect of over 45% in size. Further: potency means the concentration at half of the fitted maximal effect. The procedure, abridged:
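CHO cells stably expressing human HTR2A were plated for 18 h at 37 C, then loaded with calcium dye for 1 h. Compounds were preincubated 5 min at room temperature before DOI (4 nM solution) was added. Kinetic fluorescence was read for 3 min.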

The target is the same in experiment [12]. The experiment can be described thus: 5-hydroxytryptamine receptor 2A (HTR2A) small molecule agonists, cell-based qHTS assay (AID 1963587). Further: nearly all actives have a fitted effect of over 30% in size. A digest of the protocol: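 CHO cells stably expressing human HTR2A, plated 18 h, loaded with calcium dye 1 h at 37 C. Agonist mode: compounds added and intracellular calcium fluorescence recorded kinetically for 2 min at 1 sec intervals.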

For experiment [13], the target named is Muscarinic acetylcholine receptor M1 (Homo sapiens) (UniProt P11229). The experiment can be described thus: Cholinergic receptor muscarinic 1 (CHRM1) small molecule agonists, cell-based qHTS assay (AID 1963589). Further: nearly all actives have a fitted effect of over 35% in size. A digest of the protocol: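 Cells were plated and incubated 18 h at 37 C/5% CO2, loaded with calcium dye for 1 h at 37 C, then treated with compounds in DMSO. Fluorescence was recorded kinetically at 1 sec intervals.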
Sequence of Muscarinic acetylcholine receptor M1 (Homo sapiens) (P11229 whole entry, looked up): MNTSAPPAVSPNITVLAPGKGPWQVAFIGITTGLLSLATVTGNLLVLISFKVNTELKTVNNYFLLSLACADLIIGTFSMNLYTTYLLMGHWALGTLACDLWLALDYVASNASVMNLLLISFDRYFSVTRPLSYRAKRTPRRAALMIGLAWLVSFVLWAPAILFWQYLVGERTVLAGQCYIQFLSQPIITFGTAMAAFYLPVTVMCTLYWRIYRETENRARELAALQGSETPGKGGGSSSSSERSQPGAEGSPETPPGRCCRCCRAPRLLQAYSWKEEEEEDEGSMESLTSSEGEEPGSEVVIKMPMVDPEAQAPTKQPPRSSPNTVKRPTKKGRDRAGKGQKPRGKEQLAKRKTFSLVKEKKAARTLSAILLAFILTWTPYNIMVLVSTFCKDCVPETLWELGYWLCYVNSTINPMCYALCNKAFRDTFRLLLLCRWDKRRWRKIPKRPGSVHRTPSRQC

Experiment [14] in a line: cAMP Responsive Elements (CRE) small molecule agonists, cell-based qHTS assay (AID 1963590). A digest of the protocol:
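Cells carrying a CRE-driven beta-lactamase reporter (HEK 293T) are seeded, incubated overnight (18 h), and treated with test compounds for 3 h at 37 C; reporter activity is then detected with a FRET substrate after 2 h at room temperature.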

Experiment [15] concerns the target D(2) dopamine receptor (Homo sapiens) (UniProt P14416). Put plainly: Dopamine D2 receptor (DRD2) small molecule agonists, cell-based qHTS assay (AID 1963594). Further: nearly all actives have a fitted effect of over 35% in size. A digest of the protocol:
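HEK293 cells stably expressing human DRD2, pre-treated with PDE inhibitor Ro20-1724 (0.1 mM final) and compound 10 min at room temperature, then stimulated with NKH477 (200nM […]) for 30 min. cAMP read by HTRF (665/620 nm).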

Experiment [16] concerns the target Muscarinic acetylcholine receptor M1 (Homo sapiens) (UniProt P11229). Put plainly: Cholinergic receptor muscarinic 1 (CHRM1) small molecule antagonists, cell-based qHTS assay (AID 1963588). Further: nearly all actives have a fitted effect of over 40% in size. Further: potency means the concentration at half of the fitted maximal effect. A digest of the protocol:
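Compounds were tested at 15 concentrations in three independent runs. Dye-loaded CHRM1-CHO cells were exposed 5 min at room temperature before stimulation by acetylcholine added at 50nM. Intracellular calcium was read kinetically on FDSS for 3 min.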

The nature of experiment [17]: cAMP Responsive Elements (CRE) small molecule antagonists, cell-based qHTS assay (AID 1963591; active means well fitted inhibition curve with a large enough effect in the signal ratio in the repeat runs, not every such curve was filed as active; the % refers to the signal ratio). The procedure, abridged: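 Cells (CRE-bla HEK 293T, DMEM with 10% dialyzed FBS and 25 mM HEPES) are seeded and incubated 18 h. Compounds are added with NKH477 agonist at 0.25 uM final for 3 h, then FRET substrate for 2 h.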
Experiment [18] concerns the target Beta-2 adrenergic receptor (Homo sapiens) (UniProt P07550). The experiment can be described thus: Adrenergic beta2 receptor (ADRB2) small molecule antagonists, cell-based qHTS assay (AID 1963592). Further: series mostly up to about 92 µM; nearly all actives have a fitted effect of over 50% in size. The procedure, abridged: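 Assay format: CHO-ADRB2 cells, 18-20hr seeding at 37C/5% CO2, then compound plus 1nM isoproterenol agonist mix for 0.5hr RT. Homogeneous time-resolved fluorescence cAMP detection after 1hr, expressed as 665/615 nm ratio.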

Experiment [19] shares this target. Put plainly: Adrenergic beta2 receptor (ADRB2) small molecule agonists, cell-based qHTS assay (AID 1963593).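 Further: CHO cells stably overexpressing human ADRB2.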 The procedure, abridged: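 CHO cells stably over-expressing ADRB2 were plated overnight at 37C, then dosed with compounds plus a stimulation mix containing 100uM IBMX and 25uM Ro-20-1724 for 0.5hr at room temperature. cAMP was measured by HTRF competition, 1hr.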

Experiment [20] concerns the target D(2) dopamine receptor (Homo sapiens) (UniProt P14416). The experiment can be described thus: Dopamine D2 receptor (DRD2) small molecule antagonists, cell-based qHTS assay (AID 1963595; active means well fitted inhibition curve with a large enough effect in the signal ratio in the repeat runs, with a control signal flat; the % refers to the signal ratio). A digest of the protocol: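 HEK293 cells stably expressing DRD2, preincubated with 0.1 mM Ro20-1724 and compounds 10 min, were stimulated with 200 nM NKH477 plus 12 nM quinpirole for 30 min at room temperature; cAMP measured by HTRF (665/620 nm).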

Sequence of Gonadotropin-releasing hormone receptor (Homo sapiens) (P30968 whole entry, looked up): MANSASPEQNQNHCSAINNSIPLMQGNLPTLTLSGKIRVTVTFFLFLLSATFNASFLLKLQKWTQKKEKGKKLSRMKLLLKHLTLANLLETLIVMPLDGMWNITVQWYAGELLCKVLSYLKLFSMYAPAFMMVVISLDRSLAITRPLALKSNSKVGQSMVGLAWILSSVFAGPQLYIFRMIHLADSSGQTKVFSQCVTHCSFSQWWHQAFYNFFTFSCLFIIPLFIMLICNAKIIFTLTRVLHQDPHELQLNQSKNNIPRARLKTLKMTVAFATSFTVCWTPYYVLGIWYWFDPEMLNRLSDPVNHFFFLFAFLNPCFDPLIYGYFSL
Sequence of 5-hydroxytryptamine receptor 2A (Homo sapiens) (P28223 whole entry, looked up): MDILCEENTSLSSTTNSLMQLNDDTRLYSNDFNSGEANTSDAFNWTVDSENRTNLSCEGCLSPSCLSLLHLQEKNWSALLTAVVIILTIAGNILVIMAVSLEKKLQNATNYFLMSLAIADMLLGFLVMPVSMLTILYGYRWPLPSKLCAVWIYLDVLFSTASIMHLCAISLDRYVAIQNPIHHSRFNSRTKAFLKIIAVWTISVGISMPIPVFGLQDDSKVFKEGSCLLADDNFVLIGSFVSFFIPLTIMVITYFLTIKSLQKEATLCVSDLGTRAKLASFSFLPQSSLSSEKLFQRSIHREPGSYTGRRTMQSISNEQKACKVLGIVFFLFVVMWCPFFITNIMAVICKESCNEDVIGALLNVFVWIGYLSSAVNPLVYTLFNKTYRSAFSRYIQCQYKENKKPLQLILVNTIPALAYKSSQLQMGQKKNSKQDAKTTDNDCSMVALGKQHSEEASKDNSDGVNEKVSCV
Sequence of Beta-2 adrenergic receptor (Homo sapiens) (P07550 whole entry, looked up): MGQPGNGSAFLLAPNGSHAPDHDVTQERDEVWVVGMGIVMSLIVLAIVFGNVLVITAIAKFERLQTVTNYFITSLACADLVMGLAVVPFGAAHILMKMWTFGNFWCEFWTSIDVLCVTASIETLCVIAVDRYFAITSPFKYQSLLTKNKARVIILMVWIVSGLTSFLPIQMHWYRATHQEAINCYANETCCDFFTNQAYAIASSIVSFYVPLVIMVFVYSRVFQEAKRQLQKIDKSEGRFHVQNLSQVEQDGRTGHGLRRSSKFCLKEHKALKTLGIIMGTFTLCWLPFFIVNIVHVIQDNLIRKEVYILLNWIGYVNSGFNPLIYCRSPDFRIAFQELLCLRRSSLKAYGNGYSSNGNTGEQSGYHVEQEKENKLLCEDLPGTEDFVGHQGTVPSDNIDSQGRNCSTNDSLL
Sequence of D(2) dopamine receptor (Homo sapiens) (P14416 whole entry, looked up): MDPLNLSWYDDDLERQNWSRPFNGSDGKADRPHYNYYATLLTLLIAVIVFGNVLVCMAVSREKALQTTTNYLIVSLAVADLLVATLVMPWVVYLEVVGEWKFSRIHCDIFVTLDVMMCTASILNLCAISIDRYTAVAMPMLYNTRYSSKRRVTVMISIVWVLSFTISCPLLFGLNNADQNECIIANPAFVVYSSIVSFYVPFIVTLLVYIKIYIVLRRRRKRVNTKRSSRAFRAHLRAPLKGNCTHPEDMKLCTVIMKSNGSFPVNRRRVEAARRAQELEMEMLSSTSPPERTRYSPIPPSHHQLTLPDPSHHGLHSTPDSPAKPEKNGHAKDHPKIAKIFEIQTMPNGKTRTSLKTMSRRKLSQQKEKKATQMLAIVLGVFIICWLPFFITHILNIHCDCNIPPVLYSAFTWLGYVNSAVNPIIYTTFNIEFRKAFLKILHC

For the compound `CNCCCC1c2ccccc2C=Cc2ccccc21`, the Potency entry in [1], in [2], in experiment [3], in [4], in experiment [5] and in experiment [6] was “inactive” each time. Moreover, the Potency result in experiment [7], in experiment [8], in experiment [9], in experiment [10], in [12] and in experiment [13] was “inactive” in each case. The Potency result in experiment [14] and in experiment [15] was “inactive” throughout. Also, the Potency in experiment [11] is 7.29 µM (active).
As to `COc1cc(C(C)=O)ccc1OCCCN1CCC(c2noc3cc(F)ccc23)CC1`, the Potency result in experiment [3], in experiment [8], in [9], in experiment [12], in experiment [13] and in experiment [14] was “inactive” throughout. The Potency entry in experiment [17] and in [15] was “inactive” in each case. In addition, in experiment [16], the Potency was 3.65 µM (active).
Regarding `Cc1ccc(N/N=c2\c(=O)cc/c(=N\Nc3ccc(S(=O)(=O)O)cc3)c2=O)c(C)c1`, the Potency entry in experiment [1], in [2], in experiment [3], in experiment [4], in [5] and in experiment [6] was “inactive” in each case. Moreover, the Potency entry in experiment [7], in [8], in experiment [9], in [10], in experiment [11] and in experiment [12] was “inactive” in each case. The Potency result in [13], in experiment [14], in experiment [17], in experiment [18] and in [15] was “inactive” each time.
As to `O=C(Cl)c1ccc(Cl)cc1Cl`, the Potency result in experiment [4], in experiment [7], in [8], in experiment [9], in experiment [10] and in [16] was “inactive” each time. Further, the Potency entry in experiment [13], in experiment [14], in experiment [17], in experiment [18] and in experiment [15] was “inactive” in each case.
On to `Cc1ccc(O)c(N)c1`, for which the Potency in [1] is 24.4 µM (active). Further, the Potency entry in experiment [2], in [3], in experiment [4], in experiment [5], in experiment [6] and in experiment [7] was “inactive” in each case. Moreover, the Potency entry in [8], in experiment [9], in [10], in [11], in [12] and in experiment [16] was “inactive” in each case. In addition, the Potency entry in experiment [13], in experiment [14], in experiment [17], in [18], in [19] and in experiment [15] was “inactive” each time. The Potency result in [20] is “inactive”.
`Cc1ccc(O)c(C(C)(C)C)c1`: the Potency result in experiment [1], in experiment [2], in experiment [3], in [4], in experiment [5] and in [6] was “inactive” each time. The Potency entry in experiment [7], in experiment [8], in [9], in experiment [10], in experiment [16] and in experiment [13] was “inactive” in each case. Moreover, the Potency result in experiment [18], in experiment [19], in experiment [15] and in experiment [20] was “inactive” each time. Moreover, in experiment [11], the Potency was 33.4 µM (active).
For `Oc1cc2c(cc1O)[C@H]1c3ccc(O)c(O)c3OC[C@@]1(O)C2`, the Potency result in experiment [1], in experiment [2], in [3], in [4], in [5] and in experiment [6] was “inactive” in each case. The Potency entry in experiment [7], in [8], in experiment [9], in experiment [10], in experiment [11] and in [16] was “inactive” each time. Besides, the Potency entry in experiment [13] and in experiment [14] was “inactive” in each case.
